This passage reports Potency results from PubChem BioAssay (Tox21).

Results filed as inconclusive are left out. Active and inactive are the calls of the source. Unless noted, calls follow the shape of the full dose curve.

The nature of test [1]: Nuclear factor erythroid 2-related factor 2/antioxidant responsive element (Nrf2/ARE) small molecule agonists: qHTS cell viability counter screen in human keratinocytes (AID 1919968; active = well fitted curve in the direction sought with a large enough effect in the repeat runs; an effect the other way counts as inactive or inconclusive; also: nearly all actives have a fitted effect of over 55% in size; also: potency is read from the fitted curve at half-maximal effect). Summed up:
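Viability counter-screen: KeratinoSens reporter cells, DMSO-delivered compounds, 23 h at 37 C, CellTiter-Fluor fluorescence.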

Test [2] in a line: Nuclear factor erythroid 2-related factor 2/antioxidant responsive element (Nrf2/ARE) small molecule agonists: luciferase reporter gene qHTS assay in human keratinocytes (AID 1919969). Also: nearly all actives have a fitted effect of over 35% in size. Also: potency is read from the fitted curve at half-maximal effect.
Test [3] concerns the target Gonadotropin-releasing hormone receptor (Homo sapiens) (UniProt P30968). Kind of test: Human gonadotropin-releasing hormone receptor (GnRHR) small molecule agonists, calcium flux assay in GnRHR-HEK293 cells (AID 1920063). Also: nearly all actives have a fitted effect of over 35% in size. Summed up:
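Tox21-format agonist screen using human GnRHR-expressing HEK293 cells and a fluorescent calcium dye; kinetic 3-min fluorescence reading after compound addition, 15-point concentration series run in triplicate.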

The target of test [4] is KiSS-1 receptor (Homo sapiens) (UniProt Q969F8). Kind of test: Human kisspeptin (KISS1R) small molecule agonists, calcium flux assay in KISS1R-HEK293 cells (AID 1920064; active = well fitted curve in the direction sought with a large enough effect in the repeat runs; an effect the other way counts as inactive or inconclusive). In outline: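 Intracellular calcium mobilization in KISS1R-HEK293 cells was recorded by fluorescence (Ex/Em 480/540) for 3 min following compound addition to cells pre-loaded 1 h with calcium dye.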
Test [5] can be described thus: G protein-coupled receptor (GPCR) small molecule agonists, calcium flux assay: HEK293 wild type cell line counter screen (AID 1920065). In outline:
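In this agonist-mode screen, ATP is the positive control and DMSO the vehicle. Cells grow 18 h before a 1 h dye incubation at 37 C; signal is taken at Ex/Em 480/540 over 3 min.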
For orientation: Calcium flux is commonly read through the fluorescence of an indicator in the cells.

Test [6] in a line: p53 small molecule agonists, cell-based qHTS assay with human liver microsomes: qHTS cell viability counter screen (AID 1963579). Also: nearly all actives have a fitted effect of over 45% in size. In outline:
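p53RE-bla cells, 4,000/well, dosed 5 hours after plating, with human liver microsomes (0.5 mg/mL final) plus NADPH (0.5 mg/mL final), 16 hours at 37 C. Viability read as CellTiter-Glo luminescence after 30 min at room temperature.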

A short description of test [7]: p53 small molecule agonists, cell-based qHTS assay with rat liver microsomes: qHTS cell viability counter screen (AID 1963580). Also: nearly all actives have a fitted effect of over 45% in size. Summed up:
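HCT-116 p53RE-bla, 4,000 cells/well, 5 h pre-incubation; cpd + rat liver microsomes 0.5 mg/mL + NADPH 0.5 mg/mL (final); 16 h, 37 C; CellTiter-Glo, 30 min RT; luminescence.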

Test [8] deals with 5-hydroxytryptamine receptor 2A (Homo sapiens) (UniProt P28223). Kind of test: 5-hydroxytryptamine receptor 2A (HTR2A) small molecule antagonists, cell-based qHTS assay (AID 1963586). Also: nearly all actives have a fitted effect of over 45% in size. Summed up: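 Antagonist-mode intracellular calcium assay: DOI (4 nM) added after 5 min compound pre-incubation at room temperature to dye-loaded HTR2A-CHO cells. Fluorescence followed for 3 min, sampled every second.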

Test [9] has the same target. Put plainly: 5-hydroxytryptamine receptor 2A (HTR2A) small molecule agonists, cell-based qHTS assay (AID 1963587). Also: nearly all actives have a fitted effect of over 30% in size. Also: potency is read from the fitted curve at half-maximal effect. In outline: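 Kinetic calcium-flux fluorescence (2 min, 1 sec intervals) after compound addition in agonist mode. HTR2A-CHO cells were cultured 18 h, then dye-loaded 1 h at 37 C.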
A general note: qHTS replaces the single test concentration by a dilution series.

Test [10] concerns the target Muscarinic acetylcholine receptor M1 (Homo sapiens) (UniProt P11229). Put plainly: Cholinergic receptor muscarinic 1 (CHRM1) small molecule antagonists, cell-based qHTS assay (AID 1963588). Also: nearly all actives have a fitted effect of over 40% in size. Also: potency is read from the fitted curve at half-maximal effect. In outline: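 CHRM1-CHO calcium-flux assay, antagonist mode. Cells were seeded 18 h, dye-loaded 1 h at 37 C and given compound for 5 min at RT, then acetylcholine was added at 50nM. FDSS fluorescence was read 3 min; 15 concentrations, three runs.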

Test [11] shares this target. Kind of test: Cholinergic receptor muscarinic 1 (CHRM1) small molecule agonists, cell-based qHTS assay (AID 1963589). Also: nearly all actives have a fitted effect of over 35% in size. In outline: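 Stable CHRM1-CHO cells (human receptor) were incubated 18 h, dye-loaded for 1 h at 37 C and exposed to test compounds for agonist activity, with calcium-dependent fluorescence followed kinetically.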
Test [12] can be described thus: cAMP Responsive Elements (CRE) small molecule agonists, cell-based qHTS assay (AID 1963590). Summed up: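 FRET-based beta-lactamase readout (LiveBLAzer B/G, 2 h RT) quantified CRE activation in HEK 293T CRE-bla cells after 3 h treatment with DMSO-dissolved compounds.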
Test [13] can be described thus: cAMP Responsive Elements (CRE) small molecule antagonists, cell-based qHTS assay (AID 1963591; active = well fitted inhibition curve with a large enough effect in the signal ratio in the repeat runs, not every such curve was filed as active; the % refers to the signal ratio). Summed up: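 qHTS in CRE-bla HEK 293T cells: compound in DMSO, then 0.25 uM NKH477 (final), 3 h at 37 °C/5% CO2; beta-lactamase FRET read-out after 2 h substrate incubation.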
Test [14] concerns the target Beta-2 adrenergic receptor (Homo sapiens) (UniProt P07550). Kind of test: Adrenergic beta2 receptor (ADRB2) small molecule antagonists, cell-based qHTS assay (AID 1963592). Also: series mostly up to about 92 µM; nearly all actives have a fitted effect of over 50% in size. In outline:
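Cells (CHO, stable ADRB2 overexpression) incubated 18-20hr at 37C; compounds added from DMSO; agonist mix (1nM isoproterenol, 100uM IBMX, 25uM Ro-20-1724) added; 0.5hr RT; d2-cAMP and anti-cAMP-cryptate added; 1hr RT; 665/615 nm read.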

Test [15] has the same target. Kind of test: Adrenergic beta2 receptor (ADRB2) small molecule agonists, cell-based qHTS assay (AID 1963593).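 Also: CHO cells stably overexpressing human ADRB2.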 Summed up: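 CHO cells stably over-expressing ADRB2 were plated overnight at 37C, then dosed with compounds plus a stimulation mix containing 100uM IBMX and 25uM Ro-20-1724 for 0.5hr at room temperature. cAMP was measured by HTRF competition, 1hr.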
Test [16] concerns the target D(2) dopamine receptor (Homo sapiens) (UniProt P14416). Put plainly: Dopamine D2 receptor (DRD2) small molecule agonists, cell-based qHTS assay (AID 1963594). Also: nearly all actives have a fitted effect of over 35% in size. Summed up:
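cAMP accumulation in DRD2-HEK293 cells measured by HTRF after 1 h detection; compounds added 10 min before NKH477 (200nM […]) forskolin-analogue stimulation, 30 min at room temperature, with Ro20-1724 present at 0.1 mM final.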

For test [17] the target is unchanged. Kind of test: Dopamine D2 receptor (DRD2) small molecule antagonists, cell-based qHTS assay (AID 1963595; active = well fitted inhibition curve with a large enough effect in the signal ratio in the repeat runs, with a control signal flat; the % refers to the signal ratio). In outline:
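Antagonist mode in DRD2-HEK293 cells: after compound addition with 0.1 mM Ro20-1724, cells received quinpirole (12 nM) and NKH477 (200 nM) for 30 min at room temperature; HTRF cAMP read after 1 h detection.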

Test [18] is described as follows: p53 small molecule agonists, cell-based qHTS assay: qHTS cell viability counter screen (AID 1963581). Also: nearly all actives have a fitted effect of over 45% in size. In outline:
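Compounds are pinned onto HCT-116 p53RE-bla cells and left 16 h at 37 C. Following the reporter FRET read, ATP is quantified by CellTiter-Glo luminescence after 30 min at room temperature.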

A short description of test [19]: p53 small molecule agonists, cell-based qHTS assay (AID 1963582; active = well fitted activation curve with a large enough effect in the signal ratio in the repeat runs, not every such curve was filed as active; the % refers to the signal ratio). Summed up: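 Agonist activity was scored from beta-lactamase FRET fluorescence in p53RE-bla cells treated 16 h at 37 C with compounds in DMSO, substrate incubation being 2 h at room temperature.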

Sequence of KiSS-1 receptor (Homo sapiens) (Q969F8 whole entry, looked up): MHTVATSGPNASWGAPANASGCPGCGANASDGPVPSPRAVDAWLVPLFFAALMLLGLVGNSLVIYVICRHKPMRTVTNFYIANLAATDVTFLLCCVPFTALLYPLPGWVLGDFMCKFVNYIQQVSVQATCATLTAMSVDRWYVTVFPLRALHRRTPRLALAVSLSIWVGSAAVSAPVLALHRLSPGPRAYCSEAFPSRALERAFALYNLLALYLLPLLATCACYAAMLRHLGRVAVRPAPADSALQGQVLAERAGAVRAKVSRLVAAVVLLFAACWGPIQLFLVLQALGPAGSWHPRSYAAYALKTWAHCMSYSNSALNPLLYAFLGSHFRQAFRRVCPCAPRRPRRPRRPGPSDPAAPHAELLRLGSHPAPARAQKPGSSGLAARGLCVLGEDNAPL
Sequence of 5-hydroxytryptamine receptor 2A (Homo sapiens) (P28223 whole entry, looked up): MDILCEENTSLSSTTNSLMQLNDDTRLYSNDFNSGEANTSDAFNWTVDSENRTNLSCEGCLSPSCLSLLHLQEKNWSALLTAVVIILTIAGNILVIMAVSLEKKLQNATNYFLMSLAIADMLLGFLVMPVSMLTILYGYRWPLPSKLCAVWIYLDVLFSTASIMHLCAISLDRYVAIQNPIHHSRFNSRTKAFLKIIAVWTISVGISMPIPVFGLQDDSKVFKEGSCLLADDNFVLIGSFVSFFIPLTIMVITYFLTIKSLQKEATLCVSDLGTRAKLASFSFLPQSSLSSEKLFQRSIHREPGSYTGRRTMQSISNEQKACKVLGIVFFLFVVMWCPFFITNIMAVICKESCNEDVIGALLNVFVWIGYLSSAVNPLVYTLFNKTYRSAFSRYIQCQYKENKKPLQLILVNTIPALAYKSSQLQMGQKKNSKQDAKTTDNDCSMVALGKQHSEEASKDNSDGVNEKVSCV
Sequence of Muscarinic acetylcholine receptor M1 (Homo sapiens) (P11229 whole entry, looked up): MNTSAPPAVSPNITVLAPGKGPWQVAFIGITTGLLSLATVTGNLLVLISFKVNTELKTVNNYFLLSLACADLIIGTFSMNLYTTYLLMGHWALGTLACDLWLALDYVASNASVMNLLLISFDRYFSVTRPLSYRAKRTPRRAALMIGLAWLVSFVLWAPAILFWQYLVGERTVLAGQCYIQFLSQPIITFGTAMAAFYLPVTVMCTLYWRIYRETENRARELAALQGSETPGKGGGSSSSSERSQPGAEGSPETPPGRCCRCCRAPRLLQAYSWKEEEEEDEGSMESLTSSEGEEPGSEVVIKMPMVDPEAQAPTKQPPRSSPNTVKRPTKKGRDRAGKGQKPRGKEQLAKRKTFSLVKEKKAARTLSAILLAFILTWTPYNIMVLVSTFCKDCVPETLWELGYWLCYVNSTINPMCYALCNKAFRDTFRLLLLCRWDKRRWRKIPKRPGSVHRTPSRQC
Sequence of D(2) dopamine receptor (Homo sapiens) (P14416 whole entry, looked up): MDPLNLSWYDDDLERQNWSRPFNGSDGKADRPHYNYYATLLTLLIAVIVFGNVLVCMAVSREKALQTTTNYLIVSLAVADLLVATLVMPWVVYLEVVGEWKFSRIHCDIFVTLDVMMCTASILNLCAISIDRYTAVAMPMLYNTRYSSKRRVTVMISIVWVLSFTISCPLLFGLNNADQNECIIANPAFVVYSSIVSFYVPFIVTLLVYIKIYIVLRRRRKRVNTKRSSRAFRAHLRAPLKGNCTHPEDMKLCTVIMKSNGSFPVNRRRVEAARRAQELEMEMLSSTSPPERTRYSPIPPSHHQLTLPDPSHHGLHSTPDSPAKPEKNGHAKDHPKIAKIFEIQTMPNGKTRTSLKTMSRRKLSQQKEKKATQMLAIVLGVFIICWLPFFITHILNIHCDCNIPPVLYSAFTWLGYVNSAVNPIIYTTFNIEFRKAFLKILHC
Sequence of Beta-2 adrenergic receptor (Homo sapiens) (P07550 whole entry, looked up): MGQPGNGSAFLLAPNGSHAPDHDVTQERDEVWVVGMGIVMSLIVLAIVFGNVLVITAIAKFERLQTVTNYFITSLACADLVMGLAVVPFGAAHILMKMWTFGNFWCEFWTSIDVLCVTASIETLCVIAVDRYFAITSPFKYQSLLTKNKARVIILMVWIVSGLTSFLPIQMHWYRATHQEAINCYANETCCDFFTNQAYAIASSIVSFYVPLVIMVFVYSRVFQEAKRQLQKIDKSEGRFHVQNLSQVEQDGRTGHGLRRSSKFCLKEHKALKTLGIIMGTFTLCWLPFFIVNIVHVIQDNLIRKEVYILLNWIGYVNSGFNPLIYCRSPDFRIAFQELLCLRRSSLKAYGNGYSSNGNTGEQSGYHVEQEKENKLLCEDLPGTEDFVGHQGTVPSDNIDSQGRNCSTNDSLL
Sequence of Gonadotropin-releasing hormone receptor (Homo sapiens) (P30968 whole entry, looked up): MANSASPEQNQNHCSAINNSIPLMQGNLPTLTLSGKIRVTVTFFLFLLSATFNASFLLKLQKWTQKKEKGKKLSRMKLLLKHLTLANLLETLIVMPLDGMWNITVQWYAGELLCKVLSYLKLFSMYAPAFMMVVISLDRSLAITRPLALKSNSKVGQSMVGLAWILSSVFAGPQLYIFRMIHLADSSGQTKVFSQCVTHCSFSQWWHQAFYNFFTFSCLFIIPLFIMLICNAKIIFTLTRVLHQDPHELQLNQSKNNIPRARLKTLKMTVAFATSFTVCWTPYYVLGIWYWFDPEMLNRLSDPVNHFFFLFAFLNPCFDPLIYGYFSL

On to `Cc1cc(C(F)(C(F)(F)F)C(F)(F)F)ccc1NC(=O)c1cccc(I)c1C(=O)NC(C)(C)CS(C)(=O)=O`, for which the Potency result in test [1], in test [2], in test [3], in test [4], in [5] and in test [6] was “inactive” in each case. In addition, the Potency result in test [7], in [8], in test [9], in test [10], in test [11] and in test [12] was “inactive” each time. For the same compound, the Potency entry in test [13], in [14], in [15], in test [16] and in test [17] was “inactive” throughout.
As to `COc1cc(C[C@@H](C)N)c(OC)cc1C`, the Potency entry in [1], in test [2], in test [3], in test [4], in test [5] and in test [6] was “inactive” each time. Moreover, the Potency result in test [7], in test [18], in [10], in test [11], in test [12] and in test [13] was “inactive” throughout. Moreover, in [17], the Potency result is “inactive”. For the same compound, the Potency in [9] is 10.5 nM (active).
As to `CCCCN(CCCC)C(=S)[S-].CCCCN(CCCC)C(=S)[S-].[Ni+2]`, the Potency was 8420 nM (active) in test [1] and 2990 nM (active) in test [2]. The Potency result in test [3], in [4], in [5], in test [6], in test [7] and in test [18] was “inactive” throughout. Also, the Potency entry in [9], in [10], in [11], in test [12], in test [13] and in test [14] was “inactive” each time. The Potency result in test [15], in [16] and in test [17] was “inactive” in each case.
As to `CNC(=O)Oc1cc(C)cc(C(C)C)c1`, the Potency entry in test [1], in test [2], in test [3], in test [4], in [5] and in [6] was “inactive” in each case. For the same compound, the Potency entry in test [7], in test [19], in test [8], in [9], in test [10] and in test [11] was “inactive” each time. Moreover, the Potency entry in test [12], in test [13], in [14], in test [16] and in test [17] was “inactive” in each case.
As for `C=C(C)[C@H]1CN[C@H](C(=O)O)[C@H]1CC(=O)O`, the Potency result in [1], in test [2], in test [3], in test [4], in test [5] and in [6] was “inactive” throughout. Besides, the Potency entry in test [7], in [18], in test [9], in [10], in test [11] and in test [12] was “inactive” each time. Moreover, the Potency entry in test [13], in [14], in test [15], in [16] and in test [17] was “inactive” each time.
Take `NC(=O)C(Cl)(Cl)Cl`: the Potency result in test [1], in test [2], in test [3], in test [4], in test [5] and in test [6] was “inactive” throughout. The Potency entry in test [7], in test [18], in test [9], in test [10], in test [11] and in test [12] was “inactive” in each case. Moreover, the Potency result in test [13], in test [15], in test [16] and in test [17] was “inactive” each time.
On to `CCC1(CC)C(=O)NC(=O)NC1=O`, for which the Potency result in test [1], in test [2], in test [3], in test [4], in [5] and in [6] was “inactive” each time. In addition, the Potency entry in test [7], in test [8], in [9], in [10], in test [11] and in [12] was “inactive” throughout. Further, the Potency result in [13] and in test [14] was “inactive” in each case.
Take `CN(C1CCCCC1)C1CCCCC1`: the Potency result in test [1], in test [2], in test [3], in test [4], in test [5] and in test [6] was “inactive” throughout. The Potency entry in [7], in test [8], in [9], in test [10], in test [11] and in test [12] was “inactive” throughout. The Potency result in test [13], in test [14], in test [16] and in test [17] was “inactive” throughout.
In the case of `Clc1ccc(C(OCCN2CCCCC2)c2ccccc2)cc1` (stereo not drawn), the Potency entry in test [1], in test [2], in [3], in test [4], in test [5] and in test [6] was “inactive” throughout. Moreover, the Potency result in test [7], in test [18], in test [9], in [11], in test [13] and in [14] was “inactive” in each case. The Potency result in [15] and in test [16] was “inactive” in each case. Moreover, in [10], the Potency is 460 nM (active).
